The list is not random: actives were taken first. Their share in the collection is about 3%.
Measles CPE: protection of cells from measles virus | Measles virus-infected cells, CPE protection, absorbance | protection (pct of control), % at 4 µM | 1.5% of 140,000 active | AID 841; in the data active means protection mostly above about 24%, no sharp cut-off; inactive means mostly below about 26%
ROMK mod: human ROMK K+ channel modulation, primary screen; P48048; Tet-inducible ROMK, thallium flux fluorescence; actives lie on both sides; B-score at 10 µM; 2% of 130,000 active; AID 1918;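 active means signal ratio slope over the read window, or its plate-corrected B-score, at least 3 SD from the plate mean, either direction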;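 further: B-score of the F/F0 ratio slope over 7 to 12 s after thallium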
Target sequence (P48048 whole entry, looked up): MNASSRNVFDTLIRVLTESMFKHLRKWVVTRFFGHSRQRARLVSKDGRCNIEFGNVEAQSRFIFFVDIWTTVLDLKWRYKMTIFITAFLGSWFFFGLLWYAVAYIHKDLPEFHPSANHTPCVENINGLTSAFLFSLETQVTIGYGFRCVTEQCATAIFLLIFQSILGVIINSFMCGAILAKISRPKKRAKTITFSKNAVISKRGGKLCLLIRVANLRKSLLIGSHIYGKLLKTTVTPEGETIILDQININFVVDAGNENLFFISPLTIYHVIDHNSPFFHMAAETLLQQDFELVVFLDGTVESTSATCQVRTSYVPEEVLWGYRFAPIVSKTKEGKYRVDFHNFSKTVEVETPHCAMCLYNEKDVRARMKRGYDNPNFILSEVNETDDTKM
sdo1 growth: compounds rescuing growth of sdo1-depleted yeast, bone marrow failure model. S. cerevisiae sdo1-depleted JHY4D growth rescue, OD600 30 h; active compounds read high; pdr5 snq2 efflux-pump mutant strain. z-score at 10 µM. 0.21% of 140,000 active. AID 817;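 active means z-score above 3 at both the 24 hr and the 30 hr optical density reads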
Insulin prom inh: TRM-6 insulin promoter activity inhibition. TRM-6 cells (human fetal islet line), insulin promoter-eGFP reporter, imaging; reporter expression induced with tamoxifen. inhibition, % at 2 µM. 0.9% of 130,000 active. AID 1273;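 active means inhibition above the mean plus 3 SD, with well images judged a real hit on visual review, cut at about 60% in these data, passing the limit was not always enough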
Numbers stand for hits; 0 = inactive; - = not tested or not shown.

SMILES	Measles CPE	ROMK mod	sdo1 growth	Insulin prom inh
CC(=O)Nc1ccc(S(=O)(=O)NNC(=O)COc2cc(C)ccc2C(C)C)cc1	54.0	0	0	0
COc1ccc(C2SCCN2S(=O)(=O)c2ccc(F)cc2)cc1OC (configuration not stated)	0	-	0	0
CCC(=O)n1nc(-c2ccc(OC)cc2)nc1SC	0	-	0	89.2
COc1cccc(-n2c(=O)c3cc(OC)c(OC)cc3n(CC(=O)Nc3cc(C)[nH]n3)c2=O)c1	0	0	0	0
CC1CCC/C(=N\NC(=O)Nc2ccccc2)C1 (configuration not stated)	-	-	0	0
O=C(COc1ccccc1-c1ccccc1)NCc1cccc(Cl)c1	0	-	0	-
O=C(Nc1nnc(-c2ccc(F)cc2)o1)c1cc(Cl)sc1Cl	0	3.17	0	0
CCOc1nc(C#N)nc(N2CCCCC2)n1	36	-	0	-
O=C(O)C1C2CCC(O2)C1C(=O)NCc1ccc(Cl)cc1 (configuration not stated)	0	0	0	62
Cn1c(C(=O)NCc2cccs2)cc2oc3ccccc3c21	47.6	-	0	0
Cc1cc(C)cc(NC(=O)NCC(O)COc2ccc([N+](=O)[O-])cc2)c1 (configuration not stated)	-	0	-	-
CSCCC(=O)N1C(C)CCCC1C(=O)O (configuration not stated)	26.5	-	0	0
CC(=O)NCCOc1ccc2oc3ccccc3c2c1	47	-	0	0
CCOC(=O)N1CCC(NC(=O)CN2C(=O)CSc3ncccc32)CC1	30	-	0	0
CCCCCCCCOC(=O)C[N+](C)(C)C/C=C(/C)Cl	0	0	0	0
Cc1nn(-c2nc3ccccc3s2)c(C)c1Oc1ccccc1O	43.8	-	0	-
CCCOC(=O)Nc1nnc(CCC)s1	0	-	0	0
CSc1nc2ccc(S(=O)(=O)N3CCCCC3)cc2s1	0	0	0	0
COc1ccc(CC(=O)NC(C)c2nnc(SCC(=O)Nc3cc(C)ccc3OC)n2C)cc1 (configuration not stated)	-	0	-	0
Cc1c(NC(=O)c2ccccc2F)c(=O)n(-c2ccccc2)n1C	0	-	0	0
CCOC(=O)c1sc2nc(C)nc(N3CCN(c4ncccn4)CC3)c2c1C	-	0	-	-
O=C(NCCCn1ccnc1)Nc1cccc2ccccc12	25.9	0	0	0
CC(C)(C)OC(=O)NNC(=O)Nc1ccccc1C(F)(F)F	-	-	-	0
CC(C)(C)NC(=O)CN(Cc1cccs1)C(=O)C1COc2ccccc2O1 (configuration not stated)	0	-	0	0
COc1cc(/C(C)=N\NC(N)=S)cc(OC)c1OC	35	-	0	0
SMILES	Measles CPE	ROMK mod	sdo1 growth	Insulin prom inh
CCOC(=O)C1CCN(C(=O)CSCc2nc(-c3ccc(OCC)cc3)oc2C)CC1	0	-	0	0
Cc1c(C(=O)Nc2ccc(F)cc2)oc2ccc(S(=O)(=O)N3CC(C)CC(C)C3)cc12 (configuration not stated)	0	0	0	71
CC(NC(=O)C(=O)NN=C1CCCC1)c1ccccc1 (configuration not stated)	-	0	-	-
N#Cc1c(-c2cccs2)nc(SCc2ccc(Cl)cc2)[nH]c1=O	-	3.6	-	0
CC1Cc2cc(-c3csc(NC(=O)Cc4cccs4)n3)ccc2N1S(C)(=O)=O (configuration not stated)	101.6	0	0	-
COc1ccc(-c2nnc(SCC(=O)NCc3ccco3)o2)cc1	0	0	0	0
CCCC(=O)Nc1ccc2oc(-c3ccncc3)nc2c1	37	0	0	0
O=C(Nc1nc2ccccc2s1)C1CC(=O)N(c2ccc(Br)cc2)C1 (configuration not stated)	0	0	0	66.7
CC(/C=C/c1ccccc1)=N/NC(=O)c1cccc(Br)c1	-	0	-	0
Cn1ncc2c(Nc3ccccc3Br)ncnc21	-	0	0	-
Cc1ccc2c(c1)N(C(=O)CCC(=O)O)CCO2	28	0	0	0
Cc1ccc[n+](CC(=O)Nc2nc3ccccc3s2)c1	-	0	-	-
COc1cccc2c1OC1(C)CC2/C(=C(\C)O)C(=O)N1 (configuration not stated)	0	-	0	91
CCOc1cc(/C=N/NC(N)=O)cc(Br)c1OCC(=O)Nc1cccc2ccccc12	45.4	0	0	0
Cc1ccc(-c2csc3ncnc(-n4cnc5ccccc54)c23)cc1	0	-	0	-
Cc1nn(-c2ccc(F)cc2)c(Cl)c1/C=C1\C(=O)Nc2ccccc21	0	0	0	0
O=C1CC(C(=O)N(c2ccccc2)C(C(=O)NC2CCCC2)c2ccncc2)CS1 (configuration not stated)	-	0	-	0
CCCC(=O)NCc1ccncc1	-	0	-	-
Cc1cc(C(=O)NCc2ccccc2)c(=O)[nH]c1C	0	0	0	73
Cc1ccc2c(C)nc(/N=C(\N)NC(=O)N3c4ccccc4Sc4ccccc43)nc2c1	0	0	0	80.0
O=C(Nc1cccnc1)c1ccc(S(=O)(=O)N2CCCCCC2)cc1	0	0	0	0
CCCn1nc(C(=O)OCC(=O)Nc2ncc(Cl)c(C)c2Cl)c2ccccc2c1=O	0	-	0	-
CCOC(=O)Cn1c(-c2nonc2NC(=O)c2ccccc2F)nc2ccccc21	50.5	0	0	0
NS(=O)(=O)c1cnccc1Nc1ccc(Cl)c(Cl)c1	0	0	0	0
O=C1NC2=C(CCc3ccccc32)C(c2ccccc2)N1 (configuration not stated)	0	0	0	61.1
SMILES	Measles CPE	ROMK mod	sdo1 growth	Insulin prom inh
COc1ccc(Cn2c(=O)c3cccnc3n(Cc3ccc([N+](=O)[O-])cc3)c2=O)cc1	-	2.79	-	-
N#CCCn1cc(/C=C(\C#N)c2nc3ccccc3s2)c(-c2ccc(F)cc2)n1	0	-	0	74
COc1ccc(NC(=O)Cn2c(=O)n(-c3ccc(OC)cc3OC)c(=O)c3c(C)c(C)sc32)cc1	0	0	0	0
Cc1ccc2nc(-c3ccsc3)c(NC3CCCC3)n2c1	-	0	-	-
C=CCNc1nnc(Sc2ncccc2[N+](=O)[O-])s1	-	0	-	92.9
CC1(C)CC(=O)C(C=NCCN2CCNC2=O)=C(O)C1	35	0	0	0
CCOC(=O)N1CCN(CC(O)COC(CC)c2ccccc2)CC1 (configuration not stated)	47	-	0	-
O=C(O)c1ccc2c(c1)C(=O)N(c1cccc(C(=O)/C=C/c3ccccc3)c1)C2=O	-	0	-	-
Cc1cc(C(=O)COC(=O)c2ccncc2)c(C)n1CCc1ccc(F)cc1	-	0	-	-
Cc1ccc(S(=O)(=O)NCCC(=O)N2CCN(Cc3ccccc3)CC2)cc1	0	-	0	0
O=C1C2ON(c3ccccc3)C(c3ccncc3)C2C(=O)N1c1ccccc1 (configuration not stated)	0	0	0	73
OCC1CCCN1C(=S)Nc1ccccc1 (configuration not stated)	0	-	0	0
O=C(CSc1nc2ccccc2[nH]1)Nc1nc(-c2ccc(Br)cc2)cs1	0	-	0	0
Cc1ccc(/C=N/n2c(C3CCCCC3)n[nH]c2=S)s1	0	0	0	0
COc1cc(/C=N\n2nnnc2N)ccc1OCc1ccc(F)cc1	60	-	0	-
Cc1ccc(-c2nc3cc(C)ccc3o2)cc1	56	0	0	0
Cc1cccc(-n2c(=O)[nH]c3c(C(N)=O)nc(CC(C)C)nc32)c1	0	0	0	82
COc1ccccc1OCCN1CSC(=S)N(C)C1	34	0	0	0
CCOc1ncccc1C(=O)N1CCN(C(=O)c2ccccc2)CC1	-	0	-	0

Bioassay records deposited in PubChem BioAssay by several laboratories.
